From PubChem
The list is not random: actives were taken first. Their share in the collection is about 7.8%.
Vaccinia Venus = qHTS for Stage-Specific Inhibitors of Vaccinia Orthopoxvirus: Venus Reporter Primary qHTS; 0.46% of 330,000 active; Vaccinia virus Venus reporter expression, fluorescence; Potency, µM (series often up to 36.5 µM), hits mostly inhibitors; calls by dose curve; tested in A549 cells; further: nearly all actives have a fitted effect of over 30% in size
MARV entry inh = qHTS for inhibitors of binding or entry into cells for Marburg Virus | Marburg virus pseudotyped entry inhibition, cell reporter | Potency, µM (doses to about 37.8 µM), hits mostly inhibitors | 1.8% of 300,000 active; calls by dose curve; tested in HEK293 cells
LASV entry inh = qHTS for Inhibitors of binding or entry into cells for Lassa Virus; Lassa virus pseudotype entry inhibition, cell reporter; Potency, µM (series often up to 37.9 µM), hits mostly inhibitors; 1.2% of 300,000 active; AID 540256, 2011; calls by dose curve; tested in HEK293 cells; further: nearly all actives have a fitted effect of over 50% in size
HCV inhibitor = qHTS Assay for Inhibitors of Hepatitis C Virus (HCV); Huh7.5.1 HCVcc-Cre infection, luciferase reporter, 44 h; Potency, µM (top dose mostly 41.8 µM), actives largely listed as inhibitors; 3.4% of 340,000 active; active means well fitted inhibition curve with a large enough effect; inconclusive means small, poorly fitted or top-dose-only effect, or another doubt; inactive means no such curve, though single readings can be large or run the other way
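Whole-lifecycle infectious HCVcc-Cre system; cells 1,000/well, compound then virus (~0.5 moi) added 4 h after plating, 44 h culture. Luciferase read 15 sec following 15 min substrate incubation, room temp.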
HCMV inh = qHTS Assay for inhibitors of the human cytomegalovirus (HCMV); HFF cells, HCMV-luciferase reporter, 72 h; hits give low values; activity change, negative = inhibition, % at 57.5 µM; 4.5% of 410,000 active; AID 1259415, 2018; in the data active means activity change below about -60%; inconclusive means no clear call, values can overlap the other calls; inactive means above about -39%
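Screen run at 2 compound doses on HFFs infected with reporter HCMV, MOI 1 PFU/cell. Luciferase activity from cell lysates at 72 h post infection gave inhibition relative to buffer-only and Salinomycin wells.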
Vaccinia mCherry = qHTS for Stage-Specific Inhibitors of Vaccinia Orthopoxvirus: mCherry Reporter Primary qHTS; Vaccinia virus mCherry reporter infection, fluorescence; Potency, µM (titrated, usually from 36.5 µM), actives largely listed as inhibitors; 0.63% of 310,000 active; calls by dose curve; tested in A549 cells; further: nearly all actives have a fitted effect of over 35% in size
Hits are given with their value; 0 = inactive; ? = inconclusive; - = not tested or not shown; ! = a repeat was not active; [ ] = dose if it differs, or a comment.

SMILES	Vaccinia Venus	MARV entry inh	LASV entry inh	HCV inhibitor	HCMV inh	Vaccinia mCherry
CCCCCCCCNc1ncnc2ccccc12	?	?	?	0.79µM	-	?
CC1(C)OC(=O)C2=C(CC(CCc3ccccc3)OC2CCc2ccccc2)O1 (stereo not given)	-	-	-	-	0	-
Cc1ccccc1C(OCCN(C)C)c1ccccc1 (stereo not given)	0	13µM!	?	?	0	0
O=C1C(=O)c2ccccc2C(O)=C1c1cccc([N+](=O)[O-])c1	0	5.6µM	3.5µM	0	-66	0
Cc1cccc(C(=O)Nc2ccccc2NC(=O)c2cccc(C)c2)c1	0	0	0	?	-61.5	0
C=C(C)CCC(C)N1CCC(n2nccc2NC(=O)CCOc2ccccc2)CC1 (stereo not given)	0	0	?	0	-89.2	0
O=C(NCc1nnc2n1CCN(Cc1ccc(C(F)(F)F)cc1)CC2)c1ccccn1	0	-	-	-	-	0
CC1CCCN(CCCNC(=O)c2cc(Sc3ccc(F)cc3)nc3ccccc23)C1 (stereo not given)	0	-	0	-	-71.3	0
COc1ccc(CNC(=O)c2ccc3c(c2)N(Cc2ccccc2)CCS3)cc1	0	?	4.5µM	-	0	0
Cc1c(CC(=O)NCCCCCC(=O)O)c(=O)oc2cc3c(cc12)CCC(C)(C)O3	0	?	0	0	0	0
Cc1ccc(-c2ccnc(-n3ncc(C(=O)N4CCCCC4c4cccnc4)c3C3CC3)n2)o1 (stereo not given)	?	-	-	-	-	0
Cc1ccccc1NC(=O)c1c2c(nc3ccccc13)CCC2	0	0	0	0	-71	0
O=C(Nc1cccc(C(=O)N2CCCC2)c1)C1CCC1	0	-	-	0.56µM	0	0
COc1ccc(OC)c(NC(=O)CSc2ccc(-c3sc(C)nc3C)nn2)c1	0	-	?	-	0	0
COc1ccc(/C=C(/C#N)C(=O)Nc2cccc(C)c2C)cc1C(=O)O	0	0	0	0	0	-
COC(CNC(=O)C1CCN(C(=O)c2cc3oc(C)cc3n2Cc2c(F)cccc2Cl)CC1)OC	0	?	?	0	-67	0
CC(=O)Nc1ccc(-c2csc(NC(=O)CN3C(=O)NC4(CCCC4)C3=O)n2)cc1	0	0	0	?	0	0
CC1CCc2c(sc3nc(C(C)(C)C)nc(N4CCN(C(=O)CCl)CC4)c23)C1 (stereo not given)	?	?	?	?	-103	0
c1ccc(C(CN2CCOCC2)c2ccccc2)cc1	-	0	0	0	0	-
COCCNC(=S)N1CCN(c2nc(-c3ccc(Cl)cc3)cs2)CC1	0	0	0	13µM	?	?
CCOc1ncccc1C(=O)OCC(=O)NCCc1ccc(S(N)(=O)=O)cc1	-	-	-	0	0	-
COCc1ccc(CN2Cc3ccccc3OC(c3ccccc3OC)C2)o1 (stereo not given)	0	-	-	-	-	0
COc1cnc(-c2ccccn2)nc1Oc1ccccc1Cl	-	0	0	?	0	-
Clc1cccc(-c2nc(-c3ccccn3)no2)c1	0	?	1.8µM	0	0	0
Cc1oc(-c2ccccc2NC(=O)c2ccsc2)nc1CN(C)Cc1ccc2c(c1)CCCN2C	0	-	-	-	-	0
SMILES	Vaccinia Venus	MARV entry inh	LASV entry inh	HCV inhibitor	HCMV inh	Vaccinia mCherry
CC(C)(C)C(=O)NNC(=O)c1cc(C(C)(C)C)nn1Cc1ccccc1	0	10µM	?	0	0	0
C/C=C/Cn1c(SCc2ccccc2)nc2c1c(=O)[nH]c(=O)n2C	?	?	13µM	0	0	-
COc1cc(OC)cc(C(=O)NCC(=O)NCCN2C(=O)S/C(=C\c3ccccc3Cl)C2=O)c1	-	-	-	10µM	0	-
COc1ccc2[nH]c(C)c(CCNc3ccc(C(F)(F)F)cc3[N+](=O)[O-])c2c1	0	2.5µM	0	0	0	0
COc1ccc2c(c1)CCc1cnc(-n3ncc(C(=O)N4CCN(CCO)CC4)c3C3CC3)nc1-2	0	-	-	-	-	0
CCCN1C(=O)C(O)(CC(=O)c2ccc(OC)c(OC)c2)c2ccccc21 (stereo not given)	0[7.34 µM]	0	0	-	?	0[7.34 µM]
O=C(NCc1ccc(C(F)(F)F)cc1)O[C@H]1CC[C@@]23CCCN2C(=O)CCC[C@H]3[C@H]1Cc1ccccc1	-	-	-	-	0	-
CC(C)NC(=O)N1CCC(n2nccc2NC(=O)CCOc2ccccc2)CC1	0	0	0	0	0	0
COc1ccc(Nc2nc(N3CCOCC3)nc(N3CCOCC3)n2)cc1Cl	0	?	0	10µM	0	0
Cc1ncc(CO)c(/C=N/NC(=S)Nc2ccc(C(C)C)cc2)c1O	0[7.34 µM]	-	-	11.2µM	0	0[7.34 µM]
O=C(c1ccc(F)cc1)C(CN1CCOCC1)c1ccccc1 (stereo not given)	13µM	?	?	11µM	-77	14µM
COc1cc(C(=O)Nc2nc3ccc(S(C)(=O)=O)cc3s2)cc(OC)c1C	0	0	?	3.55µM	?	0
Cc1nc(C(F)(F)F)ccc1C(=O)N1CCC1(C)C(=O)NS(=O)(=O)c1cccc(F)c1 (stereo not given)	0	-	-	-	0	0
CC(C)CCCCCCCCCCCCC(=O)NCC(=O)NC1C(C)OC(Nc2ncnc3nc[nH]c23)C(O)C1O (stereo not given)	2µM	?	0.079µM	1µM	-96	?
Cc1cc2c(NCCc3ccccc3)ncnc2s1	0	7.1µM	?	5.6µM	-88	0
O=C(CCCN1C(=O)/C(=C/c2ccccc2Cl)SC1=S)NNC(=O)c1ccc(Cl)cc1Cl	0	-	-	0	-64	0
Cc1cccc(Cl)c1NC(=O)N1CCCN(c2nc3ccc(Cl)cc3s2)CC1	-	-	-	7.1µM	0	-
Nc1c(N=Nc2ccc([N+](=O)[O-])cc2)c(S(=O)(=O)O)cc2cc(S(=O)(=O)O)c(/C=C/c3ccccc3)c(O)c12	0	-	-	-	-	?
COc1ccc(-n2cc(C(=O)Oc3cc(C)cc(C)c3)c3ccccc3c2=O)cc1	0	-	0	-	0	0
COc1cc(-c2cc(C(=O)Nc3ccc(O)cc3)c3ccccc3n2)cc(OC)c1OC	0	-	-	?	0	?
Cc1ccc(CNC(=O)c2ccc(N3CCCC3=O)cc2)cc1	-	0	0	0	0	-
CCCCN(CC)CCNC(=O)Cn1c(=O)c2cccn2c2cccnc21	0	-	0	-	?	0
Cc1ccsc1C(=O)C1CCCN(Cc2cccn2-c2ccccn2)C1 (stereo not given)	0	5.6µM	?	0	-66	0
CCOC(=O)N1CCc2c(sc3c2c(=O)n(-c2ccc(Cl)cc2)c(=O)n3CC(C)C)C1	0	0	0	-	-65.5	0
Cc1cc(SCC(=O)N/N=C/c2ccccc2C(=O)O)c(C)cc1Br	0	0	0	0	0	0
Cc1ccc(C)c(Cn2c3ccccc3c3cnn(CC(=O)NCCCN4CCCCC4)c(=O)c32)c1	-	-	-	?	-79	-
O=[N+]([O-])c1ccc(/C=N/n2cnc3ccccc32)s1	6.3µM	?	?	?	0	5µM
Cc1nc2ccccn2c(=O)c1CCN1CCC(C(=O)c2ccc(F)cc2)CC1	0	6.3µM!	0	?	0	0
